Shown are actives, neighbours in structure and some others; about 0.5% of the full set was active somewhere.
Tat transport: E. coli Tat export inhibitors, primary screen, MC4100, TorA-mCherry reporter, fluorescence, single point; 340,000 compounds, 0.036% hits; AID 488895, 2010; inhibition, % at 10 µM;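 active = mean replicate inhibition at least 50% and at least half of replicates individually reaching 50%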;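 also: exported cargo escapes ClpAP degradation while cytoplasmic cargo is degraded and loses fluorescence; 0% = median of neutral control wells and 100% = median of NaSCN control wells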
phage Ecoli inh: growth loss of phage-infected E. coli, primary screen, RecBCD inhibitor project, absorbance, with phage, HTS | AID 651602, 2012 | 360,000 compounds, 0.26% hits | inhibition, % at 11.9 µM; in the data active = inhibition above about 11%
E coli growth-1: E. coli V3065 growth inhibition, primary screen, counter-screen for AddAB inhibitor project, absorbance, OD600 | inhibition, % at 11.9 µM | 330,000 compounds, 0.27% hits | 18 h;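 active = inhibition above the campaign's mean inhibition across all tested compounds plus 3 SD, cut at about 9.9% in these data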;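 also: uninfected addAB+ strain grown without phage in ampicillin broth; 0% = DMSO wells and 100% = ciprofloxacin 0.95 µg/ml wells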
E coli growth-2: E. coli growth inhibition, primary screen, OD600. Escherichia coli growth, 23 h; stronger effect = lower value. OD600 absorbance (no concentration beside the values). 330,000 compounds, 0.21% hits. AID 1053175, 2014;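 active = OD600 absorbance below the run mean of sample wells minus 3.6 SD, in any replicate, cut at about 0.56 in these data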
AddAB inh: growth inhibition of E. coli expressing H. pylori AddAB, primary screen, AddAB inhibitor project, absorbance; 330,000 compounds, 0.29% hits; AID 435030, 2010; inhibition, % at 11.9 µM; in the data active = inhibition above about 12%;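 also: 0% = vehicle wells of infected cells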
AddAB confirm: growth loss of phage-infected E. coli expressing H. pylori AddAB, confirmation, AddAB inhibitor project, absorbance, E. coli V3065, T4 phage, triplicate; AID 488942, 2010; 880 compounds, 64% hits; inhibition, % at 11.9 µM; OD; T4 phage with gene 2 nonsense mutations; shares compounds with AddAB inh;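 active = mean inhibition above a set limit taken from the earlier primary screen, cut at about 13% in these data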;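 also: higher means less bacterial growth since AddAB block lets phage replicate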
RecBCD counter: growth loss of RecBCD+ E. coli with mutant T4 phage, counter-screen for AddAB inhibitor project, absorbance, V66 E. coli; shares compounds with AddAB inh; OD growth; inhibition, % at 11.9 µM; 880 compounds, 73% hits;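 active = mean inhibition above the mean of solvent-only control wells plus 3 SD, cut at about 4% in these data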;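 also: optical density read after an 18 h incubation at 37 °C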
bact viab count: bacterial viability inhibition counter-screen, confirmation, counter-screen for AddAB inhibitor project, absorbance; AID 488956, 2010; shares compounds with AddAB inh; 880 compounds, 35% hits; inhibition, % at 11.9 µM; absorbance (AddAB counterscreen); in the data active = inhibition above about 25%
* marks the source's active call; other numbers are inactive results; / = not tested or not shown.

SMILES	Tat transport	phage Ecoli inh	E coli growth-1	E coli growth-2	AddAB inh	AddAB confirm	RecBCD counter	bact viab count
C=CCn1c(O)c(N=Nc2ccccc2O)c2ccccc21	2.1	7.2	11.2*	0.619	17.9*	81.4*	4.6*	19.1
Cc1ccc2nc(/C(C#N)=C\c3ccc([N+](=O)[O-])o3)[nH]c2c1	-18.5	6.2	10.1*	0.601	43.3*	67.4*	5.2*	15.2
Cc1ccc(N2CC(NS(=O)(=O)c3cccs3)CC2=O)cc1 (stereo not drawn)	-1.3	4.3	98.1*	0.634	98.3*	0.1	2.1	2.7
Cc1ccc2c(c1)sc(-c1ccc(N(C)C)cc1)[n+]2C	35.2	4.6	-0.6	0.324*	1.6	/	/	/
c1ccc(CC2CNCCN2CCCCC2CCCCC2)cc1 (stereo not drawn)	/	/	/	0.605	/	/	/	/
O=C(NCCC1=CCCCC1)C1CCN(C(=O)Cc2ccccc2)CC1	-10.6	-0.1	98.2*	0.717	97.5*	-1.1	1.0	0.1
CSCCC(Nc1ncnc2sc(C)c(C)c12)C(=O)O (stereo not drawn)	/	/	/	0.696	/	/	/	/
C#CCOCCOCCOCCNc1nc(N2CCN(C(=O)C(CCC(=O)O)n3cc(C(N)CC(C)C)nn3)CC2)nc(N2CCN(C(=O)C(C(C)CC)n3cc(C(N)CO)nn3)CC2)n1 (stereo not drawn)	/	/	/	0.7	/	/	/	/
Nc1[nH]c(=O)ncc1-c1ccc([N+](=O)[O-])cc1	/	3.5	/	/	/	/	/	/
CCCCCCn1cc(C(=O)OCC)c(=O)c2cc(F)c(F)cc21	4.9	1.8	0.7	0.7	3.0	/	/	/
S=C(NCCCc1ccccc1)Nc1ccc(Cl)cc1	-1.3	8.6	7.5	0.581	12.3*	11.3	11.6*	6.2
NS(=O)(=O)c1ccc(CCNC(=O)CSc2ccsc2[N+](=O)[O-])cc1	-0.6	7.0	14.6*	0.639	15.8*	39.9*	5.4*	31.8*
COc1ccc(S(=O)(=O)NN=Cc2ccc([N+](=O)[O-])o2)c(OC)c1	/	/	/	0.509*	/	/	/	/
Cc1ccc(S(=O)(=O)NCc2ccc3[nH]c(C)cc3c2)cc1	1.8	1.8	3.1	0.66	1.0	/	/	/
Cc1ccccc1NC(=O)NNC(=O)c1ccc2ccccc2c1O	-2.8	6.4	6.0	0.728	5.9	/	/	/
COc1ccc(CNC(=S)NN=Cc2ccncc2)cc1	/	/	/	0.702	/	/	/	/
O=C(NN=Cc1cccc(OC(=O)N2CCOCC2)c1)c1cccs1	/	/	/	0.713	/	/	/	/
O=C(CSc1ncccn1)NC(=O)Nc1ccc2c(c1)OCCO2	-4.1	7.2	8.7	0.558	12.4*	8.2	6.4*	5.2
Cc1cc(C(=O)N/N=C/c2ccc([N+](=O)[O-])o2)c(C)o1	-12.4	6.3	8.7	/	12.7*	97.8*	7.9*	17.4
O=C(Nc1ccc(Cl)c(C(F)(F)F)c1)c1ccco1	6.4	2.2	-0.8	0.623	2.5	/	/	/
COc1ccccc1NC(=O)CN(Cc1ccco1)C(=O)c1ccc(=O)[nH]c1	-2.5	2.4	-0.5	0.691	0.3	/	/	/
O=C(NCc1ccc2c(c1)OCO2)Nc1cccc(Cl)c1	0.5	2.3	0.3	0.678	-0.3	/	/	/
COc1ccc2[nH]c(C)c(CCN3C(=O)C4CC=CCC4C3=O)c2c1 (stereo not drawn)	5.8	2.4	-0.7	0.732	3.3	/	/	/
CCN(CC)CCNC(=O)c1cn(CC)c2cc(N3CCN(C(=O)c4ccco4)CC3)c(F)cc2c1=O	12.7	7.6	65.1*	0.074*	67.6*	97.8*	6.6*	89.4*
CC[C@@H](C)[C@@H]1CN([C@@H](C)CN2CCC[C@H]2CN2C(N)=NC[C@H]2CC(C)C)C(=N)N1CCc1ccc(Cl)c(Cl)c1	10.7	4.7	1.4	/	2.2	/	/	/
SMILES	Tat transport	phage Ecoli inh	E coli growth-1	E coli growth-2	AddAB inh	AddAB confirm	RecBCD counter	bact viab count
Cc1ccc(C=Nn2nnnc2N)o1	/	/	/	0.634	/	/	/	/
COc1ccccc1-[n+]1c(C)cc(/C=C2\Sc3ccccc3N2C)cc1C	-7.4	13.3*	19.4*	0.356*	22.9*	33.3*	17.6*	29.7*
CCCc1c(C)nc2ccc(OC)cc2c1SCCC(=O)O	-5.5	0.1	-0.7	0.683	15.5*	1.6	0.5	-2.3
COc1ccc2cc(C(c3nnnn3C3CCCC3)N3CCCCCC3)c3nnnn3c2c1 (stereo not drawn)	-3.9	2.1	12.2*	0.776	9.2	/	/	/
CC=CC(=O)N1CC2(CC(c3cccc(NC(=O)C(C)=CC)c3)=NO2)CC1C(N)=O (stereo not drawn)	/	/	/	0.64	/	/	/	/
O=[N+]([O-])c1cc(C(F)(F)F)ccc1NCCNC(=S)Nc1ccc(Cl)cc1	11.7	7.3	10.2*	0.613	8.8	/	/	/
CC12CCC(C(=O)N(CSC(=S)N/N=C\c3ccccc3Cl)C1=O)C2(C)C (stereo not drawn)	2.5	4.8	10.7*	/	4.1	/	/	/
COC(=O)CC1c2cc(C(F)(F)F)ccc2S(=O)(=O)N1c1ccc(N(C)C)cc1 (stereo not drawn)	/	/	/	0.65	/	/	/	/
Cc1ccnc2c1ccc1c(C)ccnc12	7.9	/	36.8*	0.277*	38.7*	69.6*	24.6*	20.1
C(C#CCCCCCCCCC[n+]1ccccc1)#CCCCCCCCCC[n+]1ccccc1	81.6*	/	102.0*	0.0635*	100.9*	100.2*	100.4*	101.0*
CC(C)(C)NC(=O)C1CN(Cc2cccnc2)CCN1CC(O)CC(Cc1ccccc1)C(=O)NC1c2ccccc2CC1O (stereo not drawn)	/	/	/	0.637	/	/	/	/
CCCC(=O)Nc1ccc(C(=O)N/N=C/c2ccc([N+](=O)[O-])o2)cc1	-20.6	10.2	21.7*	/	18.0*	100.0*	12.5*	28.3*
CC(C)CCN(C)C1CCN(C(=O)Nc2c(F)cccc2F)CC1	-0.7	3.7	4.8	0.722	27.6*	-3.4	1.1	-1.3
COC(=O)[C@]1(C)NC(c2ccc(-c3ccc(F)cc3)cc2)C2C(=O)N(C)C(=O)C21 (stereo partly drawn)	/	/	/	0.679	/	/	/	/

High-throughput results as filed in PubChem.
